This passage reports PBM binding z-score results from the supplement of paper PMC6555819.

This assay has as its system VDR:RXRa (NR concentration 270 nM, RXRa partner concentration 90 nM). Nature of the assay: PBM binding z-score (relative to random genomic background probes); higher = stronger binding; sequences stand for … in GC…GCGATTGACAGCGTAGAATGAAGG
As to the method: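 Protein-binding microarray (Agilent 4x180K custom design, double-stranded 60-nt probes: 5' GC cap, 34-nt variable region, 24-nt constant primer region; full probe sequence given). Purified or IVT nuclear receptor:RXRα heterodimers (3:1 NR:RXRα, mostly 270:90 nM) or homodimers were incubated for 1 h in PBS with 2% milk and no ligand, then detected with Alexa488 antibodies. Fluorescence from o1-orientation probes (~5 replicates averaged) was converted to z-scores against 500 random hg19 background probes. Variable regions are seed direct-repeat (DR0–DR5) sites, all their single-nucleotide variants and half-site ablations.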
CTACGTAGGTTAAGGGGGTCATTCAGTTTGAAAG had a PBM binding z-score of 7.58.

Consider AGTCAAAGTTCACGAGGTAACGTAAGATTCAGCT, for which the PBM binding z-score worked out at 4.94. CCTGCTAGGTCATGGTCAGGTAATCTACAGTATG: the PBM binding z-score came out at 1.76. Turning to CCGACTGGGGCAACGGTTACCATACTCAGTACGA, the PBM binding z-score is -0.409. The result for CCGAGTAGGTTACGAGGGGGCATTCTGTGCGAAT reads 4.89. Regarding CTCGAAAGGTCAGTTGAGGTGAGTATACGGATAA, the PBM binding z-score was 4.7. For CCTAGTTGGTCAAGCTCACACACGCTATAGGTAC the value was 0.609. Consider TCATATAGGTAATAAAGGTGAAAGTCGGCATCTA, for which the PBM binding z-score came to 1.42. In the case of CGAACTAGGTCACCAGGACAGTGTAGAGGTTGGA, the PBM binding z-score is 2.17.

Sequence CCTGGCAGGCCAGGGTCACTCAAGCATTTCGCTT gave a PBM binding z-score of 2.52. CGAACTATGTCACCAGGACAGTGAAGAGGTTGGA displayed a PBM binding z-score of 0.173. For GATTACGGGTCAAAGGTTATAGCATGAATAGAAT the value was 5.82. GCTAGTTTGTCAGTAAAAGGTCACACACCGGTCG displayed a PBM binding z-score of 3.95. For CGAACTAGGGCAAAGGACAGTGAAAGGCGACGTA, the PBM binding z-score is -0.612. For CCTTACGGGTCAAGGTAATAGCACGGGTGGTACG, the PBM binding z-score is 2.65. TAGCCTAGGTTATGCGGGCCAGTATAGTGTCGGC displayed a PBM binding z-score of -0.0997.

Sequence CCGAGTGGGTTACGAGGGGGCATTCAGTGCGAAT registered a PBM binding z-score of 5.13.

Consider CCTACTGGGCCATTCAGAGGTCATCGATCATATG, for which the PBM binding z-score turned out to be 4.05.

Regarding CTATGTACGTTAAGGGGGTCATTCAGTTTGAAAG, the PBM binding z-score was found to be 6.72. With CCGAGTAGATTACGAGGGGGCATTCAGTGCGAAT, the PBM binding z-score came to 3.48. CGTCCAAGGTCAAAGGTCAGCGAAGAGATGACGG showed a PBM binding z-score of 6.91. Consider CTAGGTAGGTTAAGGGGGTCATTCAGTTTGAAAG, for which the PBM binding z-score was 7.24.

TCTTGTAGATCAAAGCTTAAGAAAGCCGAAGCCT came in with a PBM binding z-score of -0.115. For CCTGCTAGGTCTATGGTCAGCTAAAGCAGCTCGC the value was -0.536.

In turn, TCGAGTAGGTTACGGGGGCATTTAGGGATGAAGA gave a PBM binding z-score of 3.96. For ATATGTAGGTAACATCCGGGTCATTCAGGCTATG, the PBM binding z-score was 3.75.

CCTACGGGGCCAAGGTCATTGATCAGTCAAAGCA came in with a PBM binding z-score of 3.52. The sequence CAAACTAGGTCACGAAAGGGCAAAGTCGAATGAC yielded a PBM binding z-score of 5.28. In turn, CAAACTAGGTCAAAGGACAGTGAAAGGCGACGTA returned a PBM binding z-score of 1.53. Take ATATGTAGGATATCGGGTCATTCAGTTTGCGCAT: the PBM binding z-score worked out at 4.94.

Sequence GCTGCTAGGTTAACTGATGGTCAGCTAAAGCTCG showed a PBM binding z-score of -0.182. TGGAGTAGGTTACGGGGGCATTCAGGGATGAAGA: the PBM binding z-score was determined as 4.24. The sequence CAAACTAGGTCACAGAGGTCAACGTCCGTGCGTA came in with a PBM binding z-score of 7.74. Turning to ATCGAAAGGTCGCAGGTGAGTATACCCACCCGAA, the PBM binding z-score amounted to 3.2. The sequence CAAACTAGGTCAAAGGTCAAACTCGAGCCAACCA returned a PBM binding z-score of 6.96. ACTAGCAGGCCAAAGGTCACTCAAGATTAGTCCG displayed a PBM binding z-score of 4.05. ATATGTAGGTTAGCTGGCGTCATTCAGACTAGGC displayed a PBM binding z-score of -0.12. CGAACTAGGTCAAAGGACAGCGAAAGGCGACGTA came in with a PBM binding z-score of 1.47.

CCTTACAGGTCAAGGTTATAGCACGGGTGGTACG gave a PBM binding z-score of 3.41.

Turning to TCGAGTAGGTTACGGGGTCATTCAGGGATGAAGA, the PBM binding z-score was determined as 6.34.
